{
  "source": "PubChem BioAssay",
  "key": {"[1]": {"experiment": "viability loss in pontine glioma line – cell-based, SU-DIPG-XVII, MIPE5.0, CellTiter-Glo, qHTS, dose response (AID 1347060; cut-off not given, nearly all actives have AC50 up to about 26 µM)", "settings": "CellTiter-Glo ATP luminescence"}, "[2]": {"experiment": "viability loss in pontine glioma line – cell-based, SU-DIPG-XIII, MIPE4.0, CellTiter-Glo, qHTS, dose response (AID 1347061; cut-off not given, nearly all actives have AC50 up to about 37 µM;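 further: cells exposed to compound for 48 hours before readout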)", "settings": "CellTiter-Glo ATP luminescence"}, "[3]": {"experiment": "viability loss in pontine glioma line – cell-based, JHH-DIPG-1, MIPE4.0, CellTiter-Glo, qHTS, dose response (AID 1347062; cut-off not given, nearly all actives have AC50 up to about 27 µM)", "settings": "JHH-DIPG-1 viability, CellTiter-Glo ATP luminescence"}, "[4]": {"experiment": "viability loss in pontine glioma line – cell-based, SU-DIPG-IV, MIPE4.0, CellTiter-Glo, qHTS, dose response (AID 1347063; cut-off not given, nearly all actives have AC50 up to about 30 µM;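 further: compound exposure lasted 48 hours before the viability readout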)", "settings": "CellTiter-Glo ATP luminescence"}, "[5]": {"experiment": "viability loss in pontine glioma line – cell-based, SU-DIPG-XIII, MIPE5.0, CellTiter-Glo, qHTS, dose response (AID 1347064; cut-off not given, nearly all actives have AC50 up to about 23 µM)", "settings": "CellTiter-Glo ATP luminescence"}, "[6]": {"experiment": "viability loss in pontine glioma line – cell-based, SU-DIPG-XXV, MIPE5.0, CellTiter-Glo, qHTS, dose response (AID 1347065; cut-off not given, nearly all actives have AC50 up to about 26 µM;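 further: cells exposed to compound for 48 hours before ATP readout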)", "settings": "CellTiter-Glo ATP luminescence"}, "[7]": {"experiment": "growth inhibition of DIPG cells – cell-based, MIPE4.0 library, CellTiter-Glo luminescence, qHTS (AID 1347066; cut-off not given, nearly all actives have AC50 up to about 30 µM;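 further: cells exposed to compound for 48 hours before readout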)", "settings": "SU-DIPG-VI viability, CellTiter-Glo ATP luminescence"}, "[8]": {"experiment": "JHH-DIPG-1 glioma cell viability, MIPE5.0 library, CellTiter-Glo luminescence, qHTS (AID 1347067; cut-off not given, nearly all actives have AC50 up to about 26 µM;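 further: cells exposed to compound for 48 hours before readout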)", "settings": "JHH-DIPG-1 glioma viability, CellTiter-Glo ATP luminescence"}, "[9]": {"experiment": "growth inhibition of DIPG cells – cell-based, MIPE5.0 library, qHTS (AID 1347068; cut-off not given, nearly all actives have IC50 up to about 30 µM)", "settings": "SU-DIPG-XXV viability"}, "[10]": {"target": "ATP-dependent translocase ABCB1 (Homo sapiens) (UniProt P08183)", "sequence (P08183 whole entry, looked up)": "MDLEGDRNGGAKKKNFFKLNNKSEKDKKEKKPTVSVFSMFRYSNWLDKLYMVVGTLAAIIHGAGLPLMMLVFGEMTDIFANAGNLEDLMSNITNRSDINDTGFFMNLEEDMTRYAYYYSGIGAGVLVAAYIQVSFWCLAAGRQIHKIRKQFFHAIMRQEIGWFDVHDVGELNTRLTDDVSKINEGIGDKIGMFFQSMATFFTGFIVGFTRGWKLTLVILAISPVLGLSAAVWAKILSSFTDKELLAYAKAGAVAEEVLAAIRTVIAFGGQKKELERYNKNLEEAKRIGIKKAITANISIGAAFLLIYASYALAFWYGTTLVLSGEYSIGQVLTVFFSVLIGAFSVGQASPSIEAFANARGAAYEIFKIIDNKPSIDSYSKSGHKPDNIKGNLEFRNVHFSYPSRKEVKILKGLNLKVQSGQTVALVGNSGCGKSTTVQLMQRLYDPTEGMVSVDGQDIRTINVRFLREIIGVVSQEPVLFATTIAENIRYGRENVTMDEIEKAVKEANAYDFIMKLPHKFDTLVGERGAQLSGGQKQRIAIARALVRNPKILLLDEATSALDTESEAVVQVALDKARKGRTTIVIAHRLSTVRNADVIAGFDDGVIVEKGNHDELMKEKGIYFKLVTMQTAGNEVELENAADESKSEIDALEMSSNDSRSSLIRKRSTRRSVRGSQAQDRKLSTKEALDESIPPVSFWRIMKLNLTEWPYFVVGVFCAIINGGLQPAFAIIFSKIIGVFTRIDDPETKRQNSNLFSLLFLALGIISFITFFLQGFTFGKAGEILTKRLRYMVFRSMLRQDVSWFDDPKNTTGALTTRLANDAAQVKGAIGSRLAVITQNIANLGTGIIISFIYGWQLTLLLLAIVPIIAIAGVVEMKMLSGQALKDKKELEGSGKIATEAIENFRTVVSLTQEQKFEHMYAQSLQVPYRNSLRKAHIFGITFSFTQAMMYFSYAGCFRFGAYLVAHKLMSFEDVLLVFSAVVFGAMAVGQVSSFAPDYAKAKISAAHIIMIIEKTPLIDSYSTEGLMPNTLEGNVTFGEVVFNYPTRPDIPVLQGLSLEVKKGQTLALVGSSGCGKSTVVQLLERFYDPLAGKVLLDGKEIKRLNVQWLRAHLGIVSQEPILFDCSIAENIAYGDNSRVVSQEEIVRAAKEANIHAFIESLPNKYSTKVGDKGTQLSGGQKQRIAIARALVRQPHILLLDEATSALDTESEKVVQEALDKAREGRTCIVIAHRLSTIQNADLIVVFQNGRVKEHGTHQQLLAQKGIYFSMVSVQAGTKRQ", "experiment": "P-glycoprotein substrate transport blockade – cell-based (AID 377; in the data active means fluorescence slope change above about 50%)", "settings": "MDR1-expressing cells, fluorescent substrate accumulation slope; stronger effect = higher value; concentration not given here"}, "[11]": {"experiment": "GFP-Q80 aggregate reduction, neuronal-like cells, cell-based, NGF-treated PC12, GFPQ80 (AID 1614);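 further: lower means fewer inclusions and 0 means no inclusions at all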", "settings": "PC12 NGF-treated GFP-polyQ80 inclusion reduction"}, "F380Y/beta1": {"tested_on": "F380Y/beta1", "experiment": "BK channel mutant inhibitors and activators – cell-based, U2OS BacMam, thallium flux, beta subunits, selectivity assay, profiling panel (AID 1259406);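 further: initial slope of Thallos dye fluorescence rise after thallium is added; log ratio against the mean of 0.3% DMSO vehicle wells on the same plate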", "settings": "U2OS BacMam BK variants, at 30 µM"}, "F380Y/beta4": {"tested_on": "F380Y/beta4", "experiment": "BK channel mutant inhibitors and activators – cell-based, U2OS BacMam, thallium flux, beta subunits, selectivity assay, profiling panel (AID 1259406)", "settings": "U2OS BacMam BK variants, at 30 µM"}, "R275C/beta4": {"tested_on": "R275C/beta4", "experiment": "BK channel mutant inhibitors and activators – cell-based, U2OS BacMam, thallium flux, beta subunits, selectivity assay, profiling panel (AID 1259406)", "settings": "U2OS BacMam BK variants, at 30 µM"}, "R275C/Slo1WT/beta2": {"tested_on": "R275C/Slo1WT/beta2", "experiment": "BK channel mutant inhibitors and activators – cell-based, U2OS BacMam, thallium flux, beta subunits, selectivity assay, profiling panel (AID 1259406)", "settings": "U2OS BacMam BK variants, at 30 µM"}, "[12]": {"tested_on": "Aerobactin synthetase IucA (Klebsiella pneumoniae)", "experiment": "inhibition of K. pneumoniae IucA enzyme – biochemical, Tocris library, absorbance (AID 1345561; call rule not given here;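 further: 100% = enzyme without compound and 0% = no enzyme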)", "settings": "purified IucA enzyme assay, absorbance (OD) read-out; stronger effect = lower value; concentration not given here"}},
  "note": "Inconclusive results are not listed. Active and inactive are the calls of the source.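 How the source made its calls, unless noted: active means thallium flux through the channel raised or lowered by more than 3 SD from vehicle-only wells, actives on both sides; inactive means the rest.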",
  "data": [
    {"smiles": "Cc1ccc(-n2nc(C(C)(C)C)cc2NC(=O)Nc2ccc(OCCN3CCOCC3)c3ccccc23)cc1", "values": [
      {"measurement": "outcome", "setting": "[1]", "result": "inactive"},
      {"measurement": "AC50", "setting": "[2]", "result": "13.2 µM (active)"},
      {"measurement": "outcome", "setting": "[3]", "result": "inactive"},
      {"measurement": "outcome", "setting": "[4]", "result": "inactive"},
      {"measurement": "outcome", "setting": "[5]", "result": "inactive"},
      {"measurement": "outcome", "setting": "[6]", "result": "inactive"},
      {"measurement": "outcome", "setting": "[7]", "result": "inactive"},
      {"measurement": "outcome", "setting": "[8]", "result": "inactive"},
      {"measurement": "outcome", "setting": "[9]", "result": "inactive"}
    ]},
    {"smiles": "CC(C(=O)O)c1cccc(C(=O)c2ccccc2)c1", "note": "(stereo not drawn)", "values": [
      {"measurement": "fluorescence slope change", "setting": "[10]", "result": "70.4% (active)"},
      {"measurement": "inclusion score", "setting": "[11]", "result": 2},
      {"measurement": "outcome", "setting": "[1]", "result": "inactive"},
      {"measurement": "outcome", "setting": "[4]", "result": "inactive"},
      {"measurement": "outcome", "setting": "[5]", "result": "inactive"},
      {"measurement": "outcome", "setting": "[6]", "result": "inactive"},
      {"measurement": "outcome", "setting": "[7]", "result": "inactive"},
      {"measurement": "outcome", "setting": "[8]", "result": "inactive"},
      {"measurement": "log fold change Tl+ flux", "setting": "F380Y/beta1", "result": "-0.011 (inactive)"},
      {"measurement": "log fold change Tl+ flux", "setting": "F380Y/beta4", "result": "0.0138 (inactive)"},
      {"measurement": "log fold change Tl+ flux", "setting": "R275C/beta4", "result": "0.00182 (inactive)"},
      {"measurement": "log fold change Tl+ flux", "setting": "R275C/Slo1WT/beta2", "result": "-0.0223 (inactive)"}
    ]},
    {"smiles": "COc1ccc2cc([C@H](C)C(=O)O)ccc2c1", "values": [
      {"measurement": "inclusion score", "setting": "[11]", "result": 2},
      {"measurement": "remaining activity", "setting": "[12]", "result": "75.8% (inactive)"},
      {"measurement": "outcome", "setting": "[1]", "result": "inactive"},
      {"measurement": "outcome", "setting": "[2]", "result": "inactive"},
      {"measurement": "outcome", "setting": "[3]", "result": "inactive"},
      {"measurement": "outcome", "setting": "[4]", "result": "inactive"},
      {"measurement": "outcome", "setting": "[7]", "result": "inactive"},
      {"measurement": "outcome", "setting": "[8]", "result": "inactive"},
      {"measurement": "outcome", "setting": "[9]", "result": "inactive"},
      {"measurement": "log fold change Tl+ flux", "setting": "F380Y/beta1", "result": "0.0107 (inactive)"},
      {"measurement": "log fold change Tl+ flux", "setting": "F380Y/beta4", "result": "-0.000569 (inactive)"},
      {"measurement": "log fold change Tl+ flux", "setting": "R275C/beta4", "result": "-0.0294 (inactive)"},
      {"measurement": "log fold change Tl+ flux", "setting": "R275C/Slo1WT/beta2", "result": "0.0377 (inactive)"}
    ]},
    {"smiles": "O=C(CCCN1CCC(O)(c2ccc(Cl)cc2)CC1)c1ccc(F)cc1", "values": [
      {"measurement": "fluorescence slope change", "setting": "[10]", "result": "23.3% (inactive)"},
      {"measurement": "remaining activity", "setting": "[12]", "result": "128% (inactive)"},
      {"measurement": "outcome", "setting": "[2]", "result": "inactive"},
      {"measurement": "outcome", "setting": "[4]", "result": "inactive"},
      {"measurement": "outcome", "setting": "[7]", "result": "inactive"},
      {"measurement": "log fold change Tl+ flux", "setting": "F380Y/beta1", "result": "0.0554 (inactive)"},
      {"measurement": "log fold change Tl+ flux", "setting": "F380Y/beta4", "result": "0.0709 (inactive)"},
      {"measurement": "log fold change Tl+ flux", "setting": "R275C/beta4", "result": "-0.0662 (inactive)"},
      {"measurement": "log fold change Tl+ flux", "setting": "R275C/Slo1WT/beta2", "result": "-0.0319 (inactive)"}
    ]},
    {"smiles": "COC(=O)C1=C(C)NC(C)=C(C(=O)OCCN(C)Cc2ccccc2)C1c1cccc([N+](=O)[O-])c1", "note": "(stereo not drawn)", "values": [
      {"measurement": "fluorescence slope change", "setting": "[10]", "result": "15.7% (inactive)"},
      {"measurement": "log fold change Tl+ flux", "setting": "F380Y/beta1", "result": "-0.0357 (inactive)"},
      {"measurement": "log fold change Tl+ flux", "setting": "F380Y/beta4", "result": "-0.137 (active)"},
      {"measurement": "log fold change Tl+ flux", "setting": "R275C/beta4", "result": "0.196 (active)"},
      {"measurement": "log fold change Tl+ flux", "setting": "R275C/Slo1WT/beta2", "result": "0.00258 (inactive)"}
    ]},
    {"smiles": "CC(C)(C)CC(C)(C)c1ccc(OCCOCC[N+](C)(C)Cc2ccccc2)cc1", "values": [
      {"measurement": "fluorescence slope change", "setting": "[10]", "result": "152% (active)"}
    ]},
    {"smiles": "NCCCC(O)(P(=O)(O)O)P(=O)(O)O", "values": [
      {"measurement": "outcome", "setting": "[1]", "result": "inactive"},
      {"measurement": "outcome", "setting": "[2]", "result": "inactive"},
      {"measurement": "outcome", "setting": "[3]", "result": "inactive"},
      {"measurement": "outcome", "setting": "[5]", "result": "inactive"},
      {"measurement": "outcome", "setting": "[6]", "result": "inactive"},
      {"measurement": "outcome", "setting": "[8]", "result": "inactive"},
      {"measurement": "outcome", "setting": "[9]", "result": "inactive"}
    ]},
    {"smiles": "O=C(NCC1CCCCN1)c1cc(OCC(F)(F)F)ccc1OCC(F)(F)F", "note": "(stereo not drawn)", "values": [
      {"measurement": "remaining activity", "setting": "[12]", "result": "117% (inactive)"},
      {"measurement": "outcome", "setting": "[1]", "result": "inactive"},
      {"measurement": "outcome", "setting": "[2]", "result": "inactive"},
      {"measurement": "outcome", "setting": "[5]", "result": "inactive"},
      {"measurement": "outcome", "setting": "[6]", "result": "inactive"},
      {"measurement": "outcome", "setting": "[7]", "result": "inactive"},
      {"measurement": "outcome", "setting": "[8]", "result": "inactive"},
      {"measurement": "outcome", "setting": "[9]", "result": "inactive"}
    ]},
    {"smiles": "O=C(O)CCn1c2c(c3ccccc31)C[C@H](NS(=O)(=O)c1ccc(F)cc1)CC2", "values": [
      {"measurement": "outcome", "setting": "[1]", "result": "inactive"},
      {"measurement": "outcome", "setting": "[2]", "result": "inactive"},
      {"measurement": "outcome", "setting": "[3]", "result": "inactive"},
      {"measurement": "outcome", "setting": "[6]", "result": "inactive"},
      {"measurement": "outcome", "setting": "[7]", "result": "inactive"},
      {"measurement": "outcome", "setting": "[8]", "result": "inactive"},
      {"measurement": "outcome", "setting": "[9]", "result": "inactive"}
    ]},
    {"smiles": "Clc1ccccc1CN1CCc2sccc2C1", "values": [
      {"measurement": "outcome", "setting": "[1]", "result": "inactive"},
      {"measurement": "outcome", "setting": "[2]", "result": "inactive"},
      {"measurement": "outcome", "setting": "[3]", "result": "inactive"},
      {"measurement": "outcome", "setting": "[5]", "result": "inactive"},
      {"measurement": "outcome", "setting": "[6]", "result": "inactive"},
      {"measurement": "outcome", "setting": "[7]", "result": "inactive"},
      {"measurement": "outcome", "setting": "[8]", "result": "inactive"},
      {"measurement": "outcome", "setting": "[9]", "result": "inactive"},
      {"measurement": "log fold change Tl+ flux", "setting": "F380Y/beta1", "result": "-0.0989 (active)"},
      {"measurement": "log fold change Tl+ flux", "setting": "F380Y/beta4", "result": "-0.152 (active)"},
      {"measurement": "log fold change Tl+ flux", "setting": "R275C/beta4", "result": "-0.0465 (inactive)"},
      {"measurement": "log fold change Tl+ flux", "setting": "R275C/Slo1WT/beta2", "result": "0.00594 (inactive)"}
    ]}
  ]
}
